The campaign covered roughly 5,500 compounds. About 2,000 (36%) were called active. Inconclusive results (about 18%) are left out. No stated cut-off is given here; in the data, active means normalized growth mostly below about 0.91 (no sharp cut-off); inconclusive means no clear call, values can overlap the other calls; inactive means mostly above about 0.92. Some of the results follow.
Experiment: chemical genetic growth profiling, strain panel (AID 1159580);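 further: tested at 20 µM; growth read once vehicle control cultures reached saturation at 30 °C; 1 = growth at the plate median or of vehicle wells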
Conditions: growth OD
[1] = S. cerevisiae deletion strains, locus YJR075W, strain HOC1, stronger effect = lower value
[2] = S. cerevisiae deletion strains, locus YNL153C, strain GIM3, stronger effect = lower value
[3] = S. cerevisiae deletion strains, locus YPL055C, strain LGE1, stronger effect = lower value
[4] = S. cerevisiae deletion strains, locus YPL241C, strain CIN2, stronger effect = lower value
[5] = S. cerevisiae deletion strains, locus YDL101C, strain DUN1, stronger effect = lower value
[6] = S. cerevisiae deletion strains, locus YHR030C, strain SLT2, stronger effect = lower value

Measured: normalized growth

COCC(=O)O[C@]1(CCN(C)CCCc2nc3ccccc3[nH]2)CCc2cc(F)ccc2[C@@H]1C(C)C
inactive: S. cerevisiae deletion strains, locus YAL040C, strain CLN3, stronger effect = lower value 1 | S. cerevisiae deletion strains, locus YCL061C, strain MRC1 (second series), stronger effect = lower value 1 | S. cerevisiae deletion strains, locus YDR363W, strain ESC2, stronger effect = lower value 1 | S. cerevisiae deletion strains, locus YER002W, strain NOP16, stronger effect = lower value 1.02 | [1] 0.967 | [2] 0.941 | S. cerevisiae deletion strains, locus YNL175C, strain NOP13, stronger effect = lower value 1.03 | S. cerevisiae deletion strains, locus YNL197C, strain WHI3, stronger effect = lower value 1.04 | S. cerevisiae deletion strains, locus YNL224C, strain SQS1, stronger effect = lower value 1.03 | S. cerevisiae deletion strains, locus YOR083W, strain WHI5 (second series), stronger effect = lower value 1.03 | [3] 0.929 | [4] 0.985

O=C(CCSc1cccs1)Nc1cccc(C(F)(F)F)c1
inactive: S. cerevisiae deletion strains, locus YAR019C, strain CDC15, stronger effect = lower value 0.936 | S. cerevisiae deletion strains, locus YBL105C, strain PKC1, stronger effect = lower value 0.922 | S. cerevisiae deletion strains, locus YBR135W, strain CKS1, stronger effect = lower value 0.929 | S. cerevisiae deletion strains, locus YBR136W, strain MEC1, stronger effect = lower value 0.911 | S. cerevisiae deletion strains, locus YBR160W, strain CDC28, stronger effect = lower value 0.926 | S. cerevisiae deletion strains, locus YDL017W, strain CDC7, stronger effect = lower value 0.922 | S. cerevisiae deletion strains, locus YDL028C, strain MPS1, stronger effect = lower value 0.93 | [5] 0.921 | S. cerevisiae deletion strains, locus YDL108W, strain KIN28, stronger effect = lower value 0.946 | S. cerevisiae deletion strains, locus YDL132W, strain cdc53, stronger effect = lower value 0.92 | S. cerevisiae deletion strains, locus YDL214C, strain PRR2, stronger effect = lower value 0.911 | S. cerevisiae deletion strains, locus YDR052C, strain DBF4, stronger effect = lower value 0.948 | S. cerevisiae deletion strains, locus YDR054C, strain cdc34, stronger effect = lower value 0.916 | S. cerevisiae deletion strains, locus YDR226W, strain ADK1, stronger effect = lower value 0.93 | S. cerevisiae deletion strains, locus YDR477W, strain SNF1, stronger effect = lower value 0.966 | S. cerevisiae deletion strains, locus YER123W, strain YCK3, stronger effect = lower value 0.915 | S. cerevisiae deletion strains, locus YER133W, strain GLC7, stronger effect = lower value 0.965 | S. cerevisiae deletion strains, locus YFL009W, strain cdc4, stronger effect = lower value 0.945 | S. cerevisiae deletion strains, locus YFL029C, strain CAK1, stronger effect = lower value 0.925 | S. cerevisiae deletion strains, locus YFR003C, strain YPI1, stronger effect = lower value 0.93 | S. cerevisiae deletion strains, locus YFR019W, strain FAB1, stronger effect = lower value 0.931 | S. cerevisiae deletion strains, locus YFR028C, strain CDC14, stronger effect = lower value 0.952 | S. cerevisiae deletion strains, locus YGR040W, strain KSS1, stronger effect = lower value 0.961 | S. cerevisiae deletion strains, locus YGR052W, strain FMP48, stronger effect = lower value 0.952 | S. cerevisiae deletion strains, locus YGR092W, strain DBF2, stronger effect = lower value 0.872 | S. cerevisiae deletion strains, locus YHR079C, strain IRE1, stronger effect = lower value 0.853 | S. cerevisiae deletion strains, locus YHR082C, strain KSP1, stronger effect = lower value 0.884 | S. cerevisiae deletion strains, locus YHR205W, strain SCH9, stronger effect = lower value 0.807 | S. cerevisiae deletion strains, locus YIL147C, strain SLN1, stronger effect = lower value 0.927 | S. cerevisiae deletion strains, locus YJL095W, strain BCK1, stronger effect = lower value 0.888 | S. cerevisiae deletion strains, locus YJL128C, strain PBS2, stronger effect = lower value 0.865 | S. cerevisiae deletion strains, locus YJL157C, strain FAR1, stronger effect = lower value 0.949 | S. cerevisiae deletion strains, locus YJR016C, strain ILV3, stronger effect = lower value 0.92 | S. cerevisiae deletion strains, locus YJR066W, strain TOR1 (second series), stronger effect = lower value 0.992 | S. cerevisiae deletion strains, locus YJR066W, strain TOR1, stronger effect = lower value 0.905 | S. cerevisiae deletion strains, locus YKL048C, strain ELM1, stronger effect = lower value 0.92 | S. cerevisiae deletion strains, locus YKL067W, strain YNK1, stronger effect = lower value 0.927 | S. cerevisiae deletion strains, locus YKL101W, strain HSL1, stronger effect = lower value 0.911 | S. cerevisiae deletion strains, locus YKL193C, strain SDS22, stronger effect = lower value 0.913 | S. cerevisiae deletion strains, locus YKL203C, strain TOR2, stronger effect = lower value 1.01 | S. cerevisiae deletion strains, locus YLR133W, strain CKI1, stronger effect = lower value 0.936 | S. cerevisiae deletion strains, locus YLR403W, strain SFP1, stronger effect = lower value 0.965 | S. cerevisiae deletion strains, locus YML070W, strain DAK1, stronger effect = lower value 0.891 | S. cerevisiae deletion strains, locus YMR001C, strain CDC5, stronger effect = lower value 0.924 | S. cerevisiae deletion strains, locus YMR205C, strain PFK2 (second series), stronger effect = lower value 0.913 | S. cerevisiae deletion strains, locus YMR277W, strain FCP1, stronger effect = lower value 0.919 | S. cerevisiae deletion strains, locus YNL006W, strain LST8, stronger effect = lower value 0.938 | S. cerevisiae deletion strains, locus YNL020C, strain ARK1, stronger effect = lower value 0.923 | S. cerevisiae deletion strains, locus YNL161W, strain CBK1, stronger effect = lower value 0.918 | S. cerevisiae deletion strains, locus YNL183C, strain NPR1, stronger effect = lower value 0.857 | S. cerevisiae deletion strains, locus YNL207W, strain RIO2, stronger effect = lower value 0.921 | S. cerevisiae deletion strains, locus YNL222W, strain SSU72, stronger effect = lower value 0.923 | S. cerevisiae deletion strains, locus YNL307C, strain MCK1 (second series), stronger effect = lower value 0.88 | S. cerevisiae deletion strains, locus YOL078W, strain AVO1, stronger effect = lower value 0.917 | S. cerevisiae deletion strains, locus YOL136C, strain PFK27, stronger effect = lower value 0.889 | S. cerevisiae deletion strains, locus YOR061W, strain CKA2, stronger effect = lower value 0.927 | S. cerevisiae deletion strains, locus YOR119C, strain RIO1, stronger effect = lower value 0.964 | S. cerevisiae deletion strains, locus YOR231W, strain MKK1, stronger effect = lower value 0.854 | S. cerevisiae deletion strains, locus YOR329C, strain SCD5, stronger effect = lower value 0.921 | S. cerevisiae deletion strains, locus YPL031C, strain PHO85, stronger effect = lower value 0.961 | S. cerevisiae deletion strains, locus YPL153C, strain RAD53, stronger effect = lower value 0.962 | S. cerevisiae deletion strains, locus YPL204W, strain HRR25, stronger effect = lower value 0.953 | S. cerevisiae deletion strains, locus YPL209C, strain IPL1, stronger effect = lower value 0.92 | S. cerevisiae deletion strains, locus YPR025C, strain CCL1, stronger effect = lower value 0.932 | S. cerevisiae deletion strains, locus YPR106W, strain ISR1, stronger effect = lower value 0.918 | S. cerevisiae deletion strains, locus YPR111W, strain DBF20, stronger effect = lower value 0.901 | S. cerevisiae deletion strains, strain NNK1, stronger effect = lower value 0.888 | S. cerevisiae deletion strains, strain TSCII, stronger effect = lower value 0.921
active: [6] 0.84 | S. cerevisiae deletion strains, locus YLR113W, strain HOG1, stronger effect = lower value 0.711 | S. cerevisiae deletion strains, locus YPL256C, strain CLN2, stronger effect = lower value 0.796

O=C(O)CCNC(=S)Nc1cccc(C(F)(F)F)c1
inactive: S. cerevisiae deletion strains, locus YAL013W, strain DEP1, stronger effect = lower value 0.998 | S. cerevisiae deletion strains, locus YBR229C, strain ROT2, stronger effect = lower value 1.01 | S. cerevisiae deletion strains, locus YCL061C, strain MRC1, stronger effect = lower value 0.99 | [5] 1.01 | S. cerevisiae deletion strains, locus YDL134C, strain PPH21, stronger effect = lower value 0.983 | S. cerevisiae deletion strains, locus YDR150W, strain NUM1, stronger effect = lower value 1.03 | S. cerevisiae deletion strains, locus YEL061C, strain CIN8, stronger effect = lower value 1.02 | S. cerevisiae deletion strains, locus YGR078C, strain PAC10, stronger effect = lower value 1.01 | S. cerevisiae deletion strains, locus YGR229C, strain SMI1, stronger effect = lower value 0.982 | [6] 0.996 | S. cerevisiae deletion strains, locus YHR087W, strain rtc3, stronger effect = lower value 1.02 | S. cerevisiae deletion strains, locus YJR043C, strain POL32, stronger effect = lower value 0.987 | [1] 0.997 | S. cerevisiae deletion strains, locus YLR039C, strain RIC1, stronger effect = lower value 0.976 | S. cerevisiae deletion strains, locus YLR058C, strain SHM2 (second series), stronger effect = lower value 0.999 | S. cerevisiae deletion strains, locus YLR085C, strain ARP6, stronger effect = lower value 0.971 | S. cerevisiae deletion strains, locus YLR262C, strain YPT6, stronger effect = lower value 0.986 | S. cerevisiae deletion strains, locus YML094W, strain GIM5, stronger effect = lower value 1.11 | S. cerevisiae deletion strains, locus YMR219W, strain ESC1, stronger effect = lower value 1 | S. cerevisiae deletion strains, locus YMR263W, strain SAP30, stronger effect = lower value 0.984 | [2] 1.01 | S. cerevisiae deletion strains, locus YNL298W, strain CLA4 (second series), stronger effect = lower value 0.985 | S. cerevisiae deletion strains, locus YNL322C, strain KRE1, stronger effect = lower value 1.01 | S. cerevisiae deletion strains, locus YNR030W, strain Alg12, stronger effect = lower value 1.03 | [3] 1.04 | [4] 0.918 | S. cerevisiae deletion strains, locus YPR135W, strain CTF4, stronger effect = lower value 1.06 | S. cerevisiae strains, strain wild type, stronger effect = lower value 0.966

— PubChem BioAssay AID1159580 (chemical genetic matrix, 2015)
